This excerpt belongs to a sample that is enriched for hits.
Sm TGR inh: blocks Schistosoma mansoni thioredoxin glutathione reductase; 360,000 compounds, 3% hits; AID 485364; Q962Y6; purified TGR, DTNB reduction, TNB absorbance 405 nm; Potency, µM (titrated, usually from 114 µM), for inactives: top-dose activity change, negative = inhibition, hits mostly inhibitors; further: potency means the concentration at half of the fitted maximal effect; on the % scale 0 is the no-effect control and ±100 the full control effect; nearly all actives have a fitted effect of over 60% in size
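TGR 20 nM + NADPH 100 uM (dispensed conc.), cpd preinc 15 min RT; start with NADPH (500 uM addition) then DTNB (15 mM addition). Kinetic TNB absorbance, 405 nm filter. Four-parameter Hill fit across titration.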
FBPA Giardia inh: inhibitors of Giardia lamblia fructose-1,6-bisphosphate aldolase; A8B2U2; purified Giardia FBPA; Potency, µM (series often up to 59.6 µM), inactives show top-dose activity, negative = inhibition, actives largely listed as inhibitors; 290,000 compounds, 0.71% hits; AID 2451; further: potency means the concentration at half of the fitted maximal effect; on the % scale 0 is the no-effect control and ±100 the full control effect; nearly all actives have a fitted effect of over 55% in size
Target sequence (A8B2U2 whole entry, looked up): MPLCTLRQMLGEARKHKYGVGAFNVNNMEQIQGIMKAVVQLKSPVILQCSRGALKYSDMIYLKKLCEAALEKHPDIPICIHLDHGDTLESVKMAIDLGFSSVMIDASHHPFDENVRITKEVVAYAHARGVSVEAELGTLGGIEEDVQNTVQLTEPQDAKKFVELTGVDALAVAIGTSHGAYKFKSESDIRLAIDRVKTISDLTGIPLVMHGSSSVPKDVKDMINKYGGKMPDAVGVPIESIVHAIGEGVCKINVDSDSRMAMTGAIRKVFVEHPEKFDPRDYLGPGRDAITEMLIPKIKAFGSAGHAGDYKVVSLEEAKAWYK
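Giardia FBPA (40 nM reagent) was preincubated 10 min at RT with compound (up to 57.5 uM final), then substrate plus GAPDH/TPI/NAD/arsenate coupling system with diaphorase/resazurin was added; resorufin fluorescence (525/598 nm) was read after 20 min.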
TbPYK inhibitor: T. brucei pyruvate kinase inhibition. Q57TT1. TbPYK enzyme, Kinase-Glo Plus ATP luminescence, 45 min. Potency, µM (series often up to 76.8 µM), for inactives: top-dose activity, negative = inhibition, most hits filed as inhibitors. 410,000 compounds, 0.12% hits. AID 624173; further: potency means the concentration at half of the fitted maximal effect; on the % scale 0 is the no-effect control and ±100 the full control effect; nearly all actives have a fitted effect of over 50% in size
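Quantitative HTS: titrated library compounds versus trypanosomal pyruvate kinase in TEA buffer (pH 7.2) containing KCl, MgCl2, BSA and Tween-20. Reactions were initiated with ADP, 130 uM final. Kinase-Glo Plus luminescence was read after 45 min at RT.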
Shiga toxin inh: blocks Shiga toxin action in Vero cells. Vero cells, Shiga toxin protein synthesis inhibition reporter. inhibition, % at 38.7 µM. 290,000 compounds, 9.2% hits. AID 2315; in the data active means inhibition mostly above about 28%, no sharp cut-off; inactive means mostly below about 43%; further: 0% is about no effect
LmPK inh: blocks Leishmania mexicana pyruvate kinase activity; purified LmPK, Kinase-Glo ATP luminescence, 1 h; Q27686; Potency, µM (titrated, usually from 57.5 µM), for inactives: top-dose activity change, negative = inhibition, actives largely listed as inhibitors; AID 1721; 290,000 compounds, 0.37% hits; further: potency means the concentration at half of the fitted maximal effect; on the % scale 0 is the no-effect control and ±100 the full control effect
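qHTS format; LmPK 0.1 nM; substrates PEP 0.5 mM and ADP 0.1 mM. One-hour room-temperature incubation, then coupled luciferase luminescence; 0.5 nM enzyme wells mark activation.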
Cycloheximide cs: affects cycloheximide protein synthesis inhibition readout, counter-screen; 300,000 compounds, 12% hits; cell reporter, cycloheximide protein synthesis inhibition counterscreen; max response, %; AID 2314; in the data active means max response mostly above about 13%, no sharp cut-off; inactive means mostly below about 14%; further: read at 38.3 µM for the half of the compounds with a filed dose; 0% is about no effect
An asterisk follows results filed as active; ? = inconclusive; . = no result given; + = active, no number; [ ] = dose if it differs, or a comment. Unless noted, the call rests on the fitted dose curve; in most records, active means well fitted curve in the direction sought with a large enough effect; inconclusive means small, poorly fitted or top-dose-only effect, or another doubt; inactive means no such curve, though single readings can be large; an effect the other way counts as inactive or inconclusive.

SMILES | Sm TGR inh | FBPA Giardia inh | TbPYK inhibitor | Shiga toxin inh | LmPK inh | Cycloheximide cs
O=C(CSc1ccccc1F)NC(=O)NCc1ccco1 | ? | 3% | 1% | -3 | 9% | 4
CCN(CC)C(=O)c1ccc(C(=O)Nc2ccc(F)cc2)cc1 | -4% | . | -3% | . | . | .
Cc1ccc(Cn2c(CN3CCC(C(=O)NCCc4ccccc4)CC3)cc3ccccc32)cc1 | 0% | . | -4% | . | . | .
CCN(CC)CCCNC(=O)C1CCC(CNS(=O)(=O)c2ccc(Cl)cc2)CC1 (stereo not given) | -2% | -2% | -2% | -9 | 6% | 2
Cc1nn2c(-c3cccc(NC(=O)c4ccccc4)c3)nnc2c2ccccc12 | 2% | . | 2% | . | . | .
Cc1c(Cl)c(C(=O)NNC(=S)Nc2ccccc2)nn1C | -8% | 26% | -25% | 64* | 6% | 31*
Cc1ccc(NC(=O)Cc2noc3ccccc23)c(C)c1 | 2% | -1% | -2% | 32* | 0% | 12
CCOC(=O)c1cc(OC(=O)c2cccc(F)c2)n(-c2ccccc2)n1 | 3% | . | 2% | . | . | .
CCN(CC)c1cc(NCCO)c([N+](=O)[O-])c2nonc12 | -11% | -29% | -3% | 3 | 0% | 1
Cc1cccc(C)c1NC(=O)CN(C)CC(=O)Nc1ccccc1Oc1ccccc1 | -1% | -6% | -26% | -17 | -3% | 12
CC(C)(C)C1CCC(C(=O)Nc2nccs2)CC1 (stereo not given) | 18% | 11% | 4% | 47* | 3% | 15
CCc1ccc(NC(=O)CN(CC(=O)Nc2ccc(CC)cc2)CC(C)O)cc1 (stereo not given) | -3% | -1% | -3% | -8 | 1% | -5
COC(=O)Cc1ccc(NC(=O)c2ccccc2Cl)cc1 | . | -4% | 0% | 35 | -3% | 28*
Cc1ccc(S(=O)(=O)Nc2cc(C(C)C)c(O)cc2C)cc1 | 1% | 1% | 0% | -15 | 6% | -1
CN(c1ccccc1)S(=O)(=O)c1cccc(C(=O)NCCc2ccc(O)c(O)c2)c1 | 16µM* | -18% | ? | -14 | 0% | 0
COc1cccc(C=Nc2ccccc2C(=O)Nc2nccs2)c1OC | 7% | 5% | -1% | -6 | 5% | 6
CN(C(=O)Nc1ccc(Cl)c(Cl)c1)c1ccccc1C(=O)O | -9% | -18% | -6% | 13 | -3% | 3
COc1ccc(O)c(C(=O)c2cnn(-c3ccc(Cl)cc3)c2)c1 | -1% | -2% | -5% | 40* | 4% | 20
Cc1ccc(C(=O)N/C(=C/c2ccco2)C(=O)Nc2cccc(C(=O)O)c2)cc1 | 45µM* | 6% | ? | 28 | -6% | 22*
COc1ccc(CC(=O)NC2CCCCCC2)c(OC)c1 | 14% | -12% | 0% | 26 | -2% | 8.5*
COC(=O)c1ccc(NC(=O)CCN2C(=O)NC(C)(C)C2=O)cc1 | -3% | . | -10% | . | . | .
NC1=NC(=O)/C(=C\c2ccco2)S1 | 3.2µM* | ? | -22% | -5 | 10% | 17*
CCN(C(=O)c1ccc2c(Cl)c3c(nc2c1)CCC3)c1cccc(C)c1 | -3% | -5% | . | 16 | 0% | 22*
CC(=O)c1c(C)[nH]c(C(=O)Nc2ccc(C)c(C)c2)c1C | -16% | -6% | -1% | 65* | 7% | 36*
N#C/C(=C\c1ccc([N+](=O)[O-])cc1)c1ccccn1 | 4% | 2% | -4% | 49* | -15% | 29*
SMILES | Sm TGR inh | FBPA Giardia inh | TbPYK inhibitor | Shiga toxin inh | LmPK inh | Cycloheximide cs
CNC(=S)Nc1ccc(-c2nc3ccc(C)cc3s2)cc1 | -12% | -5% | -4% | 95* | 1% | 30*
Cc1cc2oc(C(=O)Nc3cccc(-c4nc5ccccc5o4)c3)c(C)c2cc1Cl | 0% | . | 3% | . | . | .
CNc1ncc(C(=O)c2ccc(Cl)c(Cl)c2)s1 | 25% | 2% | 4% | 94* | -4% | 38*
Cc1cccc(C(=O)Nc2ccc(C(=O)/C=C/c3cccnc3)cc2)c1 | -18% | -4% | -7% | -3 | -2% | 24*
CC(NC(=O)C1CC1)c1ccc(-c2ccccc2)cc1 (stereo not given) | 8% | 5% | 2% | 8 | 0% | 8
CC(=O)c1ccc(OCC(O)CN2CCN(CC(O)COc3ccc(C(C)=O)cc3)CC2)cc1 (stereo not given) | -1% | 8% | 2% | -3 | -4% | -2
COc1ccc(C(O)c2nc3ccccc3s2)cc1 (stereo not given) | -1% | 0% | . | 20 | 5% | -3
COc1ccc(S(=O)(=O)N2CCN(c3ccccc3OC)CC2)cc1-c1noc(C)n1 | 4% | . | -17% | -7 | . | 8
C/C(=N/NS(=O)(=O)c1ccc(F)cc1)c1ccc(NC(=O)c2ccc(C)o2)cc1 | -2% | -1% | -3% | 43 | 0% | 35*
COc1ccc(-c2cc(-c3ccccc3O)[nH]n2)cc1 | 10% | -9% | 12% | 71* | -15% | 55*
COc1cc(/C=N/NC(=O)CC#N)cc(Br)c1O | -3% | -8% | -8% | -18 | 0% | -1
CCOC(=O)N1CCN(C(=O)COC(=O)c2ccc(Cl)nc2)CC1 | . | . | -2% | . | . | .
O=C(Nc1nc2ccccc2[nH]1)c1ccc(OC(F)F)cc1 | 1% | 21% | -4% | 59* | ? | 19*
O=C(Nc1ccc(F)cc1)c1nsc(Cl)c1Cl | -1% | -2% | -4% | 68* | ? | 29*
N/C(=N\OC(=O)c1cccc(Cl)c1)c1cccnc1 | -5% | -4% | -12% | 99* | -12% | 47*
COc1ccc(CCC(=O)NC2CC(=O)N(c3ccc(OC)cc3)C2)cc1 (stereo not given) | 0% | . | 4% | . | . | .
CCOC(=O)C1(Cc2cccc(OC)c2)CCCN(C(=O)c2cc(CC(C)C)[nH]n2)C1 (stereo not given) | 2% | . | -4% | 87* | 0% | 53*
Cc1occc1C(=O)NCc1ccc(C(=O)O)o1 | 40µM* | -17% | 3% | -11 | 2% | 8
COC(=O)C1=C(C)N(CC2CCCO2)C(=O)/C1=C\c1ccc(O)cc1 (stereo not given) | 50µM* | -18% | 3% | -7 | 0% | -1
CN(C)c1ccc(-c2nc(NCCc3cnc[nH]3)c3ccccc3n2)cc1 | . | -4% | . | . | . | .
COc1cccc(C(=O)NCc2ccc3c(c2)OCO3)c1OC | -8% | -9% | -1% | 24 | -4% | 8
Cc1ccc(NC2CCCN(C(=O)CCCN3CCCCC3=O)C2)cc1C (stereo not given) | -24% | -5% | 0% | 21 | 3% | 13*
CC(=O)Nc1cc2c(cc1Cl)-c1ccccc1C2O (stereo not given) | . | . | 0% | . | . | .
CC(=O)Nc1ccccc1OCc1nnc(-c2ccc(Cl)cc2)o1 | -1% | 3% | -4% | 33 | -4% | 28*
CCOC(=O)Cn1c(=O)n(C2CCCCC2)c2nc(-c3ccccc3Cl)nc(C(N)=O)c21 | -1% | . | -2% | . | . | .
